# Results: the supplement of paper PMC9801561
# ± gives the standard deviation of the averaged measurements.
# Key:
# [1] = tested on: Escherichia coli Nissle 1917; test: area under OmniLog respiration curve over 48 h (OmniLog units x h); higher = more growth / nutrient utilisation; extreme values may be limits of the assay; details: incubation: 48 h, 37 °C
# [2] = tested on: Escherichia coli Nissle 1917; test: DuctApe activity index of respiration/growth curve (0 no growth to 9 maximum) (index 0-9); higher = more growth / nutrient utilisation, active = 3 or more; extreme values may be limits of the assay; details: incubation: 48 h, 37 °C
# [3] = nutrient role: C-Source, carboxylic acid
# [4] = nutrient role: sole nitrogen source (pyruvate carbon)
# [5] = nutrient role: C-Source, alcohol
# [6] = nutrient role: C-Source, carbohydrate
# [7] = nutrient role: sole phosphorus source (pyruvate carbon)
# [8] = nutrient role: sole sulfur source (pyruvate carbon)
# 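For DuctApe activity index of respiration/growth curve (0 no growth to 9 maximum) in this document: biolog PM4 phosphorus and sulfur plates, tetrazolium violet dye reduction read in the OmniLog every 15 min, kinetic curves scored by DuctApe, each plate run in triplicate.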
smiles,measurement,setting,value
CCCC(=O)C(=O)O [a-Keto-Valeric acid],area under OmniLog respiration curve,[1]; [3],4.72
same,DuctApe activity index,[2]; [3],0 (inactive)
Oc1nc(O)c2nc(O)[nH]c2n1 [Uric acid],area under OmniLog respiration curve,[1]; [4],986 ± 490
same,DuctApe activity index,[2]; [4],2.33 (inactive)
NCCO [2-Aminoethanol],area under OmniLog respiration curve,[1]; [5],149 ± 200
same,DuctApe activity index,[2]; [5],0 (inactive)
CO[C@H]1O[C@H](CO)[C@H](O)[C@H](O)[C@H]1O [a-Methyl-D-Galactoside],area under OmniLog respiration curve,[1]; [6],8070 ± 460
same,DuctApe activity index,[2]; [6],8 (active)
O[C@@H]1[C@H](O)[C@H](O)CO[C@H]1O [D-Ribose],area under OmniLog respiration curve,[1]; [6],9520 ± 880
same,DuctApe activity index,[2]; [6],8.67 (active)
CC(O)(CC(=O)O)C(=O)O (centres undefined) [Citramalic acid],area under OmniLog respiration curve,[1]; [3],4.72
same,DuctApe activity index,[2]; [3],0 (inactive)
O=P(O)(O)OC[C@H]1OC(O)C[C@@H](O)[C@@H]1O (stereo partly drawn) [2-Deoxy-D-Glucose 6-Phosphate],area under OmniLog respiration curve,[1]; [7],4.72
same,DuctApe activity index,[2]; [7],0 (inactive)
OC[C@@H]1OC(O)[C@@H](O)[C@H](O)[C@H]1O (stereo partly drawn) [L-Glucose],area under OmniLog respiration curve,[1]; [6],29.9 ± 43
same,DuctApe activity index,[2]; [6],0 (inactive)
CC(=O)N[C@H]1[C@H]([C@H](O)[C@H](O)CO)OC(O)(C(=O)O)C[C@@H]1O (some centres undefined) [N-Acetyl-Neuraminic acid],area under OmniLog respiration curve,[1]; [3],6140 ± 840
same,DuctApe activity index,[2]; [3],7 (active)
O=C(O)Cc1ccc(O)cc1 [p-Hydroxyphenyl Acetic acid],area under OmniLog respiration curve,[1]; [3],40.5 ± 54
same,DuctApe activity index,[2]; [3],0 (inactive)
C=C(OP(=O)(O)O)C(=O)O [Phosphoenol Pyruvate],area under OmniLog respiration curve,[1]; [7],9270 ± 480
same,DuctApe activity index,[2]; [7],9 (active)
O=C(O)C(CO)OP(=O)(O)O [D-2-Phospho-Glyceric acid],area under OmniLog respiration curve,[1]; [7],9640 ± 700
same,DuctApe activity index,[2]; [7],9 (active)
C[C@H](N)C(=O)N[C@@H](CCC(N)=O)C(=O)O,area under OmniLog respiration curve,[1]; [4],8550 ± 1600
same,DuctApe activity index,[2]; [4],8 (active)
NCC(=O)N[C@@H](CC(N)=O)C(=O)O,area under OmniLog respiration curve,[1]; [4],8340 ± 1500
same,DuctApe activity index,[2]; [4],8 (active)
O=P(O)(O)OC(CO)CO [b-Glycerol Phosphate],area under OmniLog respiration curve,[1]; [7],8820 ± 470
same,DuctApe activity index,[2]; [7],8.67 (active)
OC[C@@H](O)[C@@H](O[C@@H]1O[C@H](CO)[C@H](O)[C@H](O)[C@H]1O)[C@H](O)[C@@H](O)CO [D-Lactitol],area under OmniLog respiration curve,[1]; [6],5600 ± 540
same,DuctApe activity index,[2]; [6],7 (active)
NC(=O)NCCC[C@H](N)C(=O)O [L-Citrulline],area under OmniLog respiration curve,[1]; [4],1240 ± 540
same,DuctApe activity index,[2]; [4],2.33 (inactive)
OC[C@H]1O[C@@H](O[C@H]2[C@H](O)[C@@H](O)[C@@H](O)O[C@@H]2CO)[C@H](O)[C@@H](O)[C@H]1O [a-D-Lactose],area under OmniLog respiration curve,[1]; [6],7580 ± 630
same,DuctApe activity index,[2]; [6],7.67 (active)
O=P(O)(O)O[C@H]1O[C@H](CO)[C@@H](O)[C@H](O)[C@@H]1O [D-Mannose-1-Phosphate],area under OmniLog respiration curve,[1]; [7],9100 ± 340
same,DuctApe activity index,[2]; [7],9 (active)
C[C@@H]1OC(O)[C@H](O)[C@H](O)[C@H]1O (stereo partly drawn) [L-Rhamnose],area under OmniLog respiration curve,[1]; [6],6960 ± 610
same,DuctApe activity index,[2]; [6],7.33 (active)
C[C@H](N)C(=O)N[C@H](C(=O)O)[C@@H](C)O,area under OmniLog respiration curve,[1]; [4],7530 ± 1100
same,DuctApe activity index,[2]; [4],8 (active)
NC(=O)CCCCC1CCSS1 (racemic) [DL-Lipoamide],area under OmniLog respiration curve,[1]; [8],561 ± 220
same,DuctApe activity index,[2]; [8],1 (inactive)
NC(=O)C[C@@H](N)C(=O)O [D-Asparagine],area under OmniLog respiration curve,[1]; [4],1420 ± 780
same,DuctApe activity index,[2]; [4],2.33 (inactive)
C[S+]([O-])CC[C@H](N)C(=O)O (stereo partly drawn) [L-Methionine Sulfoxide],area under OmniLog respiration curve,[1]; [8],5350 ± 130
same,DuctApe activity index,[2]; [8],7 (active)
O=C(O)CCC(=O)O [Succinic acid],area under OmniLog respiration curve,[1]; [3],9020 ± 680
same,DuctApe activity index,[2]; [3],8.67 (active)
OC[C@H]1O[C@@H](n2cnc3c(O)nc(O)nc32)[C@H](O)[C@@H]1O [Xanthosine],area under OmniLog respiration curve,[1]; [4],2070 ± 1300
same,DuctApe activity index,[2]; [4],4 (active)
O=c1ccn([C@@H]2O[C@H](CO)[C@@H](O)[C@H]2OP(=O)(O)O)c(=O)[nH]1 [Uridine 2`-Monophosphate],area under OmniLog respiration curve,[1]; [7],6560 ± 4400
same,DuctApe activity index,[2]; [7],7 (active)
